PubChem BioAssay AID743279 (National Center for Advancing Translational Sciences (NCATS), 2014)
Where “and” joins values, the source holds several entries; their conditions need not be identical. Identical values can stand only once. Out of some 360,000 compounds screened, about 17,000 (4.7%) were called active. Inconclusive results (about 5%) are left out. Shown is part of a subset that was picked to be rich in actives. Values without a mark were called inactive. Cut-off read from the data, not from the text of the source: active = activity change below about -50%; inconclusive = mostly about -30% to -49%; inactive = weaker than that.

Assay: qHTS for Inhibitors of Inflammasome Signaling: IL-1-beta AlphaLISA Primary Screen
Conditions: THP-1 LPS/ATP IL-1B secretion, 16 h; at 57.5 µM, active compounds read low
Summary of the method: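 THP-1 cells pretreated 1 hr with compounds (up to 57.5 uM final), then stimulated with LPS (250 ng/mL final) plus ATP (1.25 mM final); secreted IL-1B measured by AlphaLISA after 16 hr, decreased signal indicating inhibition.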
% is set by controls: 0 for no effect and ±100 for the full control effect.

SMILES	activity change
COc1ccc(OC)c(C(=O)c2ccc(Cl)cc2)c1	1.55%
Cc1ccc(S(=O)(=O)c2cc3c(=O)n4cccc(C)c4nc3n(CCc3ccccc3)c2=N)cc1C	20.8%
C[C@H](CO)N1C[C@H](C)[C@@H](CN(C)C(=O)C2CCCCC2)OCc2cnnn2CCCC1=O	2.8%
OCCC1CN(Cc2ccc3nsnc3c2)CCN1C1CCCCC1 (configuration not stated)	36.7%
CC(C)(C)N1C(=O)c2c(C(=O)OCc3ccccc3)[nH]c(-c3ccccc3)c2C1=O	11.9%
Cc1ccc(NC(=O)COC(=O)CN2CCSC2=O)cc1F	4.94%
Cc1ccsc1CNn1cnnc1SCc1ccccc1F	-6.1%
Cc1nc(SCc2ccc(F)cc2)c([N+](=O)[O-])[nH]1	15.4%
Cc1ccc(S(=O)(=O)N2[C@@H](Cc3ccccc3)CO[C@H]2CC(=O)OCc2ccccc2)cc1	-0.839%
COc1ccc(CCNC(=O)CN2C(=O)COc3ccc(S(=O)(=O)N4CCCC4)cc32)cc1OC	-11.4%
CCC(=O)N(Cc1cc2ccccc2[nH]c1=O)c1ccc(OC)cc1	-28.7%
CCN(CC)CCNC(=O)C1c2ccccc2C(=O)N(C)C1c1cn(C)c2ccccc12 (configuration not stated)	6.05%
C[C@]12C=CC(=O)C=C1CC[C@@H]1[C@@H]2C(=O)C[C@@]2(C)[C@H]1CC[C@]2(O)C(=O)CO	-14.3% and -7.83%
C[C@]12CC[C@H](O)CC1=CCC1C2CC[C@@]2(C)C1CC[C@@H]2NC(=O)CCC(=O)O (some centres not stated)	14.7%
Cc1ccc(OCC(=O)Nc2ccccc2C(=O)NC2CC2)cc1C	0%
O=C1CSC(=S)N1/N=C/c1ccc(O)c([N+](=O)[O-])c1	23.5%
O=C(OCC(=O)N1CCCCCC1)c1cccc(Cl)c1Cl	9.58%
C=CCC1(CC=C)CCCN1C(=O)c1cc(COc2ccc(-n3cncn3)cc2)on1	-59.7% (active)
CC(C)(C)C(=O)NNC(=O)c1ccc(Oc2cc(Cl)cc(Cl)c2)o1	6.58%
CC(=O)OCC(=O)C1(O)CCC2C3CC(C)C4=CC(=O)CCC4(C)C3C(O)CC21C (configuration not stated)	-59.6% (active)
CCc1nc2ccc(C(=O)Nc3cccc(OC)c3)cn2c1N(CCC(C)C)CCN(C)C	30.7%
O=C(Nc1ccc(S(=O)(=O)Nc2ccccn2)cc1)c1ccccc1	inactive
CSCCC(NC(=O)C1CCC(C)CC1)C(=O)NCc1ccco1 (configuration not stated)	-25.5%
CCOC(=O)C(=CNc1cccc(C)n1)C(=O)OCC	16.2%
COc1cccc(NC(=O)Nc2ccc(F)cc2)c1	-27.3%
CCOC(=O)N(C)c1c(CC)nc2c(OCc3ccccc3C(=O)OC)cccn12	6.05%

SMILES	activity change
CNC(=O)c1cccc2nc3ccccc3nc12	-78.6% (active)
CCN(CC)CCCN1C(=O)C(=O)/C(=C(/O)c2c(C)nc3ccccn23)C1c1ccc(C)o1 (configuration not stated)	-3.42%
Cc1ccc(NC(=S)NC(NC(=O)Cc2cccc3ccccc23)C(Cl)(Cl)Cl)cc1 (configuration not stated)	1.31%
COc1ccc(/C=C2/C(=O)OCc3cc(OC)c(OC)cc32)c(OC)c1	-74.3% (active)
COc1ccc(C(O)c2nc(-c3ccc4c(c3)OCO4)cs2)cc1 (configuration not stated)	-22.4%
OCCC1CN(Cc2cccc(OC3CCCC3)c2)CCN1Cc1ccsc1 (configuration not stated)	-20.7%
COc1cc(C(=O)OC(C)C(=O)NCC2CCCCC2)cc(NC(=O)c2ccco2)c1OC (configuration not stated)	-6.5%
Cc1ccc(S(=O)(=O)/N=C2\C=C(NS(=O)(=O)c3ccc(C)cc3)C(=O)c3ccccc32)cc1	57.7%
COc1cccc(NC(=O)CSc2nccn(-c3ccc4c(c3)OCCO4)c2=O)c1	-15.5%
CC(=O)Nc1cccc(NC(=O)c2ccc3c(c2)CCN3S(C)(=O)=O)c1	-15.8%
CNc1ccc(SC#N)cc1	-70.1% (active)
O=C(NC1CCCCC1)c1ccc(CNc2c(N3CCOCC3)c(=O)c2=O)cc1	-13.2%
COc1ccccc1C(=O)N(C1=NC(C)CS1)c1ccc(Cl)cc1 (configuration not stated)	-80.7% (active)
CCCNC(=O)C1(C)CCCN(Cc2cccc(C(F)(F)F)c2)C1 (configuration not stated)	-10.2%
COc1ccccc1CSc1nc2ccccc2[nH]1	-54.1% (active)
O=C(NCc1ccccc1)C1=C[C@@H](C2CCCCC2)C[C@@H](OCc2ccc(CO)cc2)O1	-17.5%
CCCC(=O)N1CCC1(C)C(=O)NCc1ccc(SC)cc1 (configuration not stated)	21.3%
Cc1ccc(OCCC(=O)OCC(=O)N2c3ccccc3NC(=O)C2(C)C)cc1	11%
COc1ccccc1C(=O)Nn1c(-c2cccs2)nc2ccccc2c1=O	-3.33%
COc1cccc(CC(=O)Nc2nc(-c3ccc(OC)c(OC)c3)cs2)c1	-50.3% (active)
Cc1noc(C)c1-c1ccc(C(=O)NCc2ccncc2)c2occc12	60.8%
CCn1c(/C=C/c2ccc([N+](=O)[O-])o2)nc2ccccc2c1=O	-95.2% (active)
Cc1ccc(C(=O)N/C(=C/c2ccc(-c3cccc([N+](=O)[O-])c3)o2)C(=O)NCCCN(C)C)cc1	-105% (active)
CCOCCCn1c(NN)nc2ccccc2c1=O	-13.8%
Cc1c(NC(=O)c2cc(-c3ccc(Br)cc3)on2)c(=O)n(-c2ccccc2)n1C	-16.8%
COC(=O)c1sccc1NC(=O)COc1ccc(Cl)cc1	-5.02%
